# Sampled rows, rich in hits. Any-hit rate of the full collection: about 2.4%.
# Pol eta inh = qHTS for Inhibitors of Polymerase Eta | Potency, µM (highest dose often 114 µM), actives largely listed as inhibitors | recombinant Pol eta, fluorescent DNA replication assay | DNA polymerase eta (Homo sapiens), Q9Y253 | 1.2% of 390,000 active
# Target sequence (Q9Y253 whole entry, looked up): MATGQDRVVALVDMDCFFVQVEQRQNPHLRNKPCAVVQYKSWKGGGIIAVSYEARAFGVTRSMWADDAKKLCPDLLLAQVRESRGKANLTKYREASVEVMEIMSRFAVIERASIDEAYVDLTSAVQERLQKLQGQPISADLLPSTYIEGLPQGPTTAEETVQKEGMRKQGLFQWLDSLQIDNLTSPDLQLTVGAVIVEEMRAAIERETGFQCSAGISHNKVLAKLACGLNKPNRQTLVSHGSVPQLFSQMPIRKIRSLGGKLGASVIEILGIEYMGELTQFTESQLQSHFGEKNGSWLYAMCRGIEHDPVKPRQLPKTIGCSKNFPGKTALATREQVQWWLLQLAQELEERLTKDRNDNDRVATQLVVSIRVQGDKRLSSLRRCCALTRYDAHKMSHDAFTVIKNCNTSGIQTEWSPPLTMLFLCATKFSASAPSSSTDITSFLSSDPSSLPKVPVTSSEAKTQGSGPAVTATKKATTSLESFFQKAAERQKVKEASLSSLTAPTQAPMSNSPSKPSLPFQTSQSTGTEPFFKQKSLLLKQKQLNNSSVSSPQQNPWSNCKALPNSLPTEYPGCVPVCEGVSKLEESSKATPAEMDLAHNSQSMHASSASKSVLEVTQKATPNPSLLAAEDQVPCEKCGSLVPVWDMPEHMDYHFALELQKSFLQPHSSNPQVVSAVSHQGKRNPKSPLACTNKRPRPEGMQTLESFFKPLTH
#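 Pol eta at 10 nM preincubated with compounds 15 min at room temperature; reaction started with fluorescent substrate (50 nM final) and read kinetically at 0 and 10 min.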
# Pol iota inh = qHTS for Inhibitors of Polymerase Iota; Pol iota fluorescent replication assay, 10 min; Potency, µM (doses to about 115 µM), actives largely listed as inhibitors; DNA polymerase iota (Homo sapiens), Q9UNA4; AID 588590, 2011; 1% of 390,000 active
#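 Fluorescent replication assay read twice, at 0 min and 10 min after adding 50 nM (final) substrate. Enzyme (10 nM) and compounds were first incubated 15 min at room temperature; enzyme-free buffer wells were negative controls.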
# Pol kappa inh = qHTS for Inhibitors of Polymerase Kappa | purified Pol kappa, fluorescent DNA synthesis assay, 10 min | Potency, µM (doses to about 107 µM), usual class: inhibitors | 0.53% of 400,000 active | AID 588579, 2011
#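 Readout: fluorescence, taken kinetically at 0 and 10 min. Conditions: 10 nM Pol kappa, 15 min RT compound preincubation, 50 nM substrate final. Controls: enzyme-free buffer wells.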
# Pol beta inh = qHTS Assay for Inhibitors of DNA Polymerase Beta. P06746. Potency, µM (highest dose often 114 µM), usual class: inhibitors. Pol beta primer extension/strand displacement, fluorescence kinetic. 1.3% of 340,000 active. AID 485314, 2010
#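 Reaction started by 50 nM substrate onto compound-treated Pol beta (10 nM, 15 min preincubation, room temperature); plates read at 0 min and 10 min. Normalized concentration-effect data fitted by four-parameter Hill equation.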
# WRN helicase inh = qHTS for Inhibitors of WRN Helicase. Bifunctional 3'-5' exonuclease/ATP-dependent helicase WRN (Homo sapiens), Q14191. WRN helicase unwinding, fluorescent forked duplex, kinetic. Potency, µM (titrated, usually from 114 µM), hits mostly inhibitors. 0.46% of 360,000 active. AID 651768, 2012; further: nearly all actives have a fitted effect of over 55% in size
#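 Enzyme (20 nM final) and test compound sit together 15 min at room temperature before substrate addition. Substrate is a single-forked duplex oligonucleotide (100 nM) labelled with fluorophore and quencher, with 2 mM ATP; helicase unwinding raises red fluorescence, read kinetically.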
# FEN1 inh = qHTS Assay for the Inhibitors of Human Flap endonuclease 1 (FEN1); Recombinant FEN1 flap cleavage, fluorescence, 15 min; AID 588795, 2011; Potency, µM (doses to about 114 µM), hits mostly inhibitors; P39748; 0.35% of 390,000 active; further: nearly all actives have a fitted effect of over 65% in size
#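 Enzyme 10 nM, 15 min RT preincubation with compound; start with substrate 50 nM final; reads at 0 and 15 min; qHTS titration, four-parameter Hill fit.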
# A number is an active result; . = inactive; ? = inconclusive; / = no result shown; [ ] = another dose, or the depositor's remark. The call rests on the fitted dose curve; in most records, active means well fitted curve in the direction sought with a large enough effect; inconclusive means small, poorly fitted or top-dose-only effect, or another doubt; inactive means no such curve, though single readings can be large; an effect the other way counts as inactive or inconclusive.
SMILES,Pol eta inh,Pol iota inh,Pol kappa inh,Pol beta inh,WRN helicase inh,FEN1 inh
O=C(c1ccco1)N1CCC[C@@]2(CCN(Cc3ccccc3)C2)C1,/,/,.,/,/,/
Cc1ccccc1OCC(=O)N/N=C/c1ccc([N+](=O)[O-])o1,.,?,?,.,.[11.6 µM],.
COc1cccc(C(=O)NCC(c2ccc(N(C)C)cc2)N2CCc3ccccc32)c1 (stereo not given),.,.,.,.,/,.
CC(=C1SC(=S)NC1=O)c1ccccc1,.,89µM,.,/,.[11.6 µM],.
COc1ccc2nc(-c3ccccc3)cc(C(=O)OCC(=O)N3CC(C)OC(C)C3)c2c1 (stereo not given),79.4µM,?,.,/,.[11.6 µM],?
Cc1cccn2c(=O)c3cc(C(=O)NCCC4=CCCCC4)n(C)c3nc12,.,.,.,.,.,.
O=C(Nc1ccccc1-c1ccccc1)C1CCCCC1,.,89µM,.,.,.,.
O=C(CSc1ccc2nnc(-c3cccnc3)n2n1)NCc1ccco1,.,.,.,.,.,.
COc1ccc(C(=O)NC(C(=O)OCC(=O)Nc2sccc2C(N)=O)C(C)C)cc1 (stereo not given),89µM,?,.,/,.[11.6 µM],.
Cc1ccccc1NC(=O)Cn1c(SCC(=O)Nc2ccc(F)cc2)nc2ccccc21,.,.,.,.,/,.
COc1cc(NC(=O)CC(C)S(=O)(=O)c2ccc3c(c2)CCN3C(C)=O)cc(OC)c1OC (stereo not given),.,.,.,.,/,.
O=C1C=C(c2ccccc2)CC(c2cccs2)C1n1cnc([N+](=O)[O-])c1 (stereo not given),?,.,.,50µM,.,.
CCc1nn(CC(=O)N2CCCCC2)c(=O)c2cc3sccc3n12,.,.,.,.,/,.
O=C1NC(=Nc2ccccc2)S/C1=C/c1cccs1,.,?,.,32µM,.,.
Cc1ccc(S(=O)(=O)N2Cc3ccccc3CC2C(=O)Nc2ccc3c(c2)OCO3)cc1 (stereo not given),10µM,?,50.1µM,22.4µM,.,.
N#Cc1c(-c2ccc(F)cc2)cc(-c2ccccc2)nc1SCC(=O)NCC(=O)O,.,?,.,45µM,.,?
O=C(c1ccco1)N1CCN(C(=O)c2cc(-c3ccncc3)nc3ccc(Br)cc23)CC1,?,.,.,/,.,.
Cc1cc(C)c2nc(-c3ccccn3)cc(C(=O)NCc3ccco3)c2c1,?,?,?,39.8µM,?,.
CCCS(=O)(=O)Nc1cc(-c2cn3cccc(C)c3n2)ccc1C,.,.,.,.,/,.
Cc1ccnc(N=O)c1,.,.,.,/,.,50µM
COc1cc(/C=C2\SC(=Nc3ccccc3)NC2=O)cc(Cl)c1O,?,.,.,56.2µM,?,?
COc1ccccc1NC(C)C(=O)c1c(C)[nH]c2ccccc12 (stereo not given),/,.,.,/,/,?
COc1ccc(-n2c(=O)c3c4c(sc3n(Cc3ccc(C)cc3C)c2=O)CCC4)c(OC)c1,.,.,.,.,/,.
CC(=O)N[C@@H]1C(O[C@H]2O[C@H](C(=O)O)C(O)[C@H](O)[C@H]2O)[C@H](O)[C@@H](CO)O[C@H]1O[C@@H]1C(C(=O)O)O[C@@H](O[C@H]2[C@H](O)[C@@H](CO)OC(O)[C@@H]2NC(C)=O)[C@H](O)[C@H]1O (stereo not given in full),/,/,.[19.4 µM],/,/,/
O=C(CN1CCOCC1)N/N=C/c1ccc(-c2ccc(C(=O)O)cc2)o1,40µM,.,.,?,.,.
SMILES,Pol eta inh,Pol iota inh,Pol kappa inh,Pol beta inh,WRN helicase inh,FEN1 inh
CCOc1ccc(NC(=O)CC2C(=O)N(c3ccc(F)cc3)C(=O)N2Cc2ccc(OC)c(OC)c2)cc1 (stereo not given),.,.,.,.,/,.
O=C(Cc1ccc(S(=O)(=O)N2CCCCC2)s1)Nc1cccc2ccccc12,.,.,.,.,.,.
NC(=O)c1ccccc1NC(=O)/C=C/c1ccc(Cl)cc1,.,.,.,.,.,.
Nc1cccc2[nH]c(C(F)(F)F)nc12,79µM,40µM,?,?,.,56µM
COc1cccc(C(=O)CC2(O)C(=O)Nc3ccc(Cl)cc32)c1 (stereo not given),.,.,.,.,/,.
CCN1CC2([N+](=O)[O-])C=CC(=O)C([N+](=O)[O-])(C1)C2CC(=O)c1ccccc1 (stereo not given),25µM,?,.,.,.,.
